# Measured values taken from paper PMC8384837, “Expanding the binding specificity for RNA recognition by a PUF domain”.
# Tests used:
# Assay in all cases: yeast three-hybrid, YBZ-1, SC-Leu-His + 0.5 mM 3-AT, 4 days
# Details in all cases: tags: N-Gal4 AD-HA kept; label: inside an RPR1-promoter hybrid RNA with tandem MS2 sites; ssRNA
# PUM1 PUF domain R4-PHQ = PUM1 PUF domain R4-PHQ (Homo sapiens, UniProt Q14671 828-1176, N971P)
# Outline: (§1)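 Sequencing with Illumina followed PCR amplification of the repeat regions from transformants grown four days on SC-Leu (input) or SC-Leu-His + 0.5 mM 3-AT (selection). The transformants were strain YBZ-1 with a LexA–MS2 coat fusion and a HIS3 reporter, carrying Pumilio-1 PUF domain libraries and matching RNA elements. The interaction score is the log change in variant frequency from input to selection, computed in log2 with a pseudocount of 1 for absent variants.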
# PUM1 PUF domain R4-WGW = PUM1 PUF domain R4-WGW (Homo sapiens, UniProt Q14671 828-1176, N971W;H972G;Q975W)
# Outline: as §1
# PUM1 PUF domain R6-SWQ = target: T1, PUM1 PUF domain R6-SWQ (Homo sapiens, UniProt Q14671 828-1176, N1043S;Y1044W)
# T1 sequence: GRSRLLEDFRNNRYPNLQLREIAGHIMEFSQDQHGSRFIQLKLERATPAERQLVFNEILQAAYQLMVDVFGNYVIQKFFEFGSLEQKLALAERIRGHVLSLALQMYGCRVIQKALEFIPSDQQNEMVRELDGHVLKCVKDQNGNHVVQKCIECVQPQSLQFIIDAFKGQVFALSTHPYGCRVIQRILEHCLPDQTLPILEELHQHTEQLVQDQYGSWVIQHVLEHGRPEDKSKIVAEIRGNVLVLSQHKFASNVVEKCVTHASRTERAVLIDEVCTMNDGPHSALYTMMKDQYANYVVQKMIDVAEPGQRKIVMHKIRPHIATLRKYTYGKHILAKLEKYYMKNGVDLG
# Outline: as §1
# PUM1 PUF domain R7-CCR = PUM1 PUF domain R7-CCR (Homo sapiens, UniProt Q14671 828-1176, S1079C;N1080C;E1083R)
# Outline: as §1
# PUM1 PUF domain R3-TRP = PUM1 PUF domain R3-TRP (Homo sapiens, UniProt Q14671 828-1176, C935T;Q939P)
# Outline: as §1
# PUM1 PUF domain R5-LHR = PUM1 PUF domain R5-LHR (Homo sapiens, UniProt Q14671 828-1176, C1007L;R1008H;Q1011R)
# Outline: as §1
# PUM1 PUF domain R3-FWR = PUM1 PUF domain R3-FWR (Homo sapiens, UniProt Q14671 828-1176, C935F;R936W;Q939R)
# Outline: as §1
# PUM1 PUF domain R8-TRR = PUM1 PUF domain R8-TRR (Homo sapiens, UniProt Q14671 828-1176, N1122T;Y1123R;Q1126R)
# Outline: as §1
# PUM1 PUF domain R3-GFD = PUM1 PUF domain R3-GFD (Homo sapiens, UniProt Q14671 828-1176, C935G;R936F;Q939D)
# Outline: as §1
# PUM1 PUF domain R1-KKT = PUM1 PUF domain R1-KKT (Homo sapiens, UniProt Q14671 828-1176, S863K;R864K;Q867T)
# Outline: as §1
sequence,measurement,setting,value
GGCUAGAACUAGUGGAUCCCCCGGCGCCCGGCGGCUCGAGCCCGGGUAAGUGUACAUAGUCUGCAUGCCGCCGGGCGCCAUGCCUGCAGGUCGACUCUAGAAAACAUG,binding signal,PUM1 PUF domain R4-PHQ,2.14 log2 enrichment (interaction score)
same,binding signal,PUM1 PUF domain R4-WGW,2 log2 enrichment (interaction score)
GGCUAGAACUAGUGGAUCCCCCGGCGCCCGGCGGCUCGAGCCCGGGUAAGUGGAAAUAGUCUGCAUGCCGCCGGGCGCCAUGCCUGCAGGUCGACUCUAGAAAACAUG,binding signal,PUM1 PUF domain R6-SWQ,3.61 log2 enrichment (interaction score)
GGCUAGAACUAGUGGAUCCCCCGGCGCCCGGCGGCUCGAGCCCGGGUAAGUCUAAAUAGUCUGCAUGCCGCCGGGCGCCAUGCCUGCAGGUCGACUCUAGAAAACAUG,binding signal,PUM1 PUF domain R7-CCR,3.07 log2 enrichment (interaction score)
GGCUAGAACUAGUGGAUCCCCCGGCGCCCGGCGGCUCGAGCCCGGGUAAGUGUAAAUAGUCUGCAUGCCGCCGGGCGCCAUGCCUGCAGGUCGACUCUAGAAAACAUG,binding signal,PUM1 PUF domain R3-TRP,4.51 log2 enrichment (interaction score)
same,binding signal,PUM1 PUF domain R4-WGW,3.2 log2 enrichment (interaction score)
same,binding signal,PUM1 PUF domain R5-LHR,3.11 log2 enrichment (interaction score)
same,binding signal,PUM1 PUF domain R3-FWR,0.88 log2 enrichment (interaction score)
same,binding signal,PUM1 PUF domain R8-TRR,1.14 log2 enrichment (interaction score)
same,binding signal,PUM1 PUF domain R3-GFD,5.65 log2 enrichment (interaction score)
GGCUAGAACUAGUGGAUCCCCCGGCGCCCGGCGGCUCGAGCCCGGGUAAGUGUAUAUAGUCUGCAUGCCGCCGGGCGCCAUGCCUGCAGGUCGACUCUAGAAAACAUG,binding signal,PUM1 PUF domain R4-PHQ,7.3 log2 enrichment (interaction score)
same,binding signal,PUM1 PUF domain R4-WGW,3.62 log2 enrichment (interaction score)
GGCUAGAACUAGUGGAUCCCCCGGCGCCCGGCGGCUCGAGCCCGGGUAAGUGUAAUUAGUCUGCAUGCCGCCGGGCGCCAUGCCUGCAGGUCGACUCUAGAAAACAUG,binding signal,PUM1 PUF domain R3-TRP,1.29 log2 enrichment (interaction score)
same,binding signal,PUM1 PUF domain R3-FWR,2.94 log2 enrichment (interaction score)
GGCUAGAACUAGUGGAUCCCCCGGCGCCCGGCGGCUCGAGCCCGGGUAAGUGAAAAUAGUCUGCAUGCCGCCGGGCGCCAUGCCUGCAGGUCGACUCUAGAAAACAUG,binding signal,PUM1 PUF domain R6-SWQ,2.27 log2 enrichment (interaction score)
GGCUAGAACUAGUGGAUCCCCCGGCGCCCGGCGGCUCGAGCCCGGGUAAGCGUAAAUAGUCUGCAUGCCGCCGGGCGCCAUGCCUGCAGGUCGACUCUAGAAAACAUG,binding signal,PUM1 PUF domain R8-TRR,2.73 log2 enrichment (interaction score)
GGCUAGAACUAGUGGAUCCCCCGGCGCCCGGCGGCUCGAGCCCGGGUAAGUGUAAAUCGUCUGCAUGCCGCCGGGCGCCAUGCCUGCAGGUCGACUCUAGAAAACAUG,binding signal,PUM1 PUF domain R1-KKT,3.84 log2 enrichment (interaction score)
